Screens as filed in PubChem BioAssay.
An excerpt weighted towards active compounds, which were near 19% of everything screened.
LASV entry inh: qHTS for Inhibitors of binding or entry into cells for Lassa Virus; 1.2% of 300,000 active; Potency, µM (top dose mostly 37.9 µM), inactives show at the top dose activity change, negative = inhibition, hits mostly inhibitors; Lassa virus pseudotype entry inhibition, cell reporter; calls by dose curve; tested in HEK293 cells; note: potency is the fitted concentration of half-maximal effect; % is set by controls: 0 for no effect and ±100 for the full control effect; nearly all actives have a fitted effect of over 50% in size
Shiga inhibitor: A qHTS for Small Molecule Inhibitors of Shiga Toxin. Vero cells, Shiga toxin protein synthesis inhibition reporter. 9.2% of 290,000 active. inhibition, % at 38.7 µM; in the data active = inhibition mostly above about 28%, no sharp cut-off; inactive = mostly below about 43%; note: 0% is about no effect
Pf growth 48h: Primary qHTS for delayed death inhibitors of the malarial parasite plastid, 48 hour incubation; P. falciparum luciferase growth in erythrocytes, 48 h; Potency, µM (highest dose often 28.7 µM), for the others: at the top dose activity change, negative = inhibition, actives largely listed as inhibitors; 5.9% of 310,000 active; AID 504832, 2011; note: potency is the fitted concentration of half-maximal effect; % is set by controls: 0 for no effect and ±100 for the full control effect
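Firefly luciferase activity from engineered P. falciparum reports growth; inhibitors lower the luminescent signal. Cultures contained 2% hematocrit erythrocytes at 0.1% final parasitemia.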
Pf growth 96h: Primary qHTS for delayed death inhibitors of the malarial parasite plastid, 96 hour incubation; P. falciparum luciferase reporter growth, 96 h; Potency, µM (titrated, usually from 28.7 µM), without a hit: at the highest dose activity change, negative = inhibition, actives largely listed as inhibitors; 6.9% of 320,000 active; note: potency is the fitted concentration of half-maximal effect; % is set by controls: 0 for no effect and ±100 for the full control effect
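Two parasite generations (96 h, 37 C, 5% CO2) of compound exposure in infected erythrocytes (0.05% parasitemia, 2% hematocrit). Luciferase-reporter P. falciparum; decreased luminescence indicates inhibited growth, aimed at apicoplast-acting delayed death.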
CHX counter: Cycloheximide Counterscreen for Small Molecule Inhibitors of Shiga Toxin | AID 2314, 2010 | 12% of 300,000 active | max response, % | cell reporter, cycloheximide protein synthesis inhibition counterscreen; in the data active = max response mostly above about 13%, no sharp cut-off; inactive = mostly below about 14%; note: read at 38.3 µM for the half of the compounds with a filed dose; 0% is about no effect
MARV entry inh: qHTS for inhibitors of binding or entry into cells for Marburg Virus | Marburg virus pseudotyped entry inhibition, cell reporter | Potency, µM (top dose mostly 37.8 µM), without a hit: top-dose activity change, negative = inhibition, most hits filed as inhibitors | 1.8% of 300,000 active; calls by dose curve; tested in HEK293 cells; note: potency is the fitted concentration of half-maximal effect; % is set by controls: 0 for no effect and ±100 for the full control effect
* hit, by the source's call; ? = inconclusive; · = not tested or not shown; [ ] = dose if it differs, or a comment. Unless noted, calls come from the whole dose curve; as a rule, active = well fitted inhibition curve with a large enough effect; inconclusive = small, poorly fitted or top-dose-only effect, or another doubt; inactive = no such curve, though single readings can be large or run the other way.

SMILES	LASV entry inh	Shiga inhibitor	Pf growth 48h	Pf growth 96h	CHX counter	MARV entry inh
CC12CC(NC(=O)N1c1cccc(C(=O)N3CCN(c4ccccc4)CC3)c1)c1ccccc1O2 (stereo unspecified)	-10%	-43	8.3µM*	?	-2	-1%
CC(=O)Nc1ccc(S(=O)(=O)N2CCN(S(=O)(=O)N3CCC(C)CC3)CC2)cc1	5%	-5	0%	-2%	-4	14%[46.1 µM]
COc1cc(CNc2ccc3c(c2)OCCO3)ccc1OCC(N)=O	26%[46.1 µM]	-1	9%	-1%	6	-1%[46.1 µM]
CC(C(=O)NC1CCCCC1)N1CCN(S(=O)(=O)c2cccs2)CC1 (stereo unspecified)	·	·	14%	-9%	·	·
COc1ccc(C2=NN(C(N)=S)C(c3ccco3)C2)cc1 (stereo unspecified)	·	27	33%	-28%	20*	·
Cc1nn(-c2ccccc2)c(N)c1C(O)(CSc1nccn1C)C(F)(F)F (stereo unspecified)	17%	-8	·	?	-2	-24%
Cc1cc([N+](=O)[O-])ccc1N=Nc1c(N)[nH]n(-c2ccccc2)c1=O	1%	13	-11%	51%	15	-3%[46.1 µM]
Cc1ccc(N2CC(C(=O)NC3CCSC3=O)CC2=O)cc1 (stereo unspecified)	0%	-14	19%	36%	-3	-15%
COc1cc(OC)cc(-c2c(-c3cccs3)c3cc(-c4cccc5[nH]ccc45)ccc3n2C)c1	·	·	2.3µM*	?	·	·
N#Cc1ccccc1Oc1ccc(S(=O)(=O)N2CCCCC2)cn1	-5%	·	11%	45%	·	6%
COc1cc(NC(=O)c2ccc(C(C)(C)C)cc2)c(OC)cc1NC(=O)CN1CCCCC1	10µM*	20	6.6µM*	-3%	20	?
CCNc1nc(N)nc(Oc2ccc(C(=O)OC)cc2)n1	6%	74*	153%	0.26µM*	26*	-5%
CC1=C(C(=O)OCc2ccccc2)C(c2ccccc2)NC(=O)N1CCCCCC(=O)O (stereo unspecified)	6%	-16	-21%	?	-4	0%
O=C(NC(=S)Nc1ccc2c(c1)OCO2)c1ccccc1	?	102*	75%	40%	47*	-24%
CCOc1ccc(S(=O)(=O)N(C)CC(=O)NCc2ccccn2)cc1Cl	8%	-3	4%	181%	-4	?
COc1ccc(-c2cc(C(=O)N3CCCc4ccccc43)no2)cc1OC	-9%	-16	?	33%	18	?
Cc1csc(=O)n1CCC(=O)OCc1nnc(-c2ccccc2Cl)o1	5%	·	·	·	·	0%
CCN(CC)c1cccc(OCC(=O)N(C)CCC#N)c1	?	-14	10µM*	10%	11	24%
COc1ccc(-c2nn(-c3ccccc3)cc2C(=O)O)cc1OC	-12%	17	·	37%	17	17%
COCCn1nnnc1C(CC(C)C)N1CCN(C(=O)c2ccco2)CC1 (stereo unspecified)	5%	-10	6%	14%	-6	20%
Cc1cccc(C)c1OCc1cc(C(=O)NCC2COCCO2)no1 (stereo unspecified)	24%	-23	18%	-5%	14	27%
CSc1nn(Cc2ccc(C)cc2)c(N)c1S(=O)(=O)c1ccccc1	-16%[46.1 µM]	·	·	·	·	?
O=c1oc2c3c(nn2c2ccccc12)CCCC3	4%	-9	·	0%	-4	18%
CC1CCN(c2ccc(C(=O)NCCc3ccccc3)cn2)CC1	-30%	99*	75%	20%	27*	9%
O=C(C[n+]1cc(-c2ccccc2)n2c1CCCCC2)c1ccc(Br)cc1	-12%	-10	1.7µM*	33%	-2	-25%
SMILES	LASV entry inh	Shiga inhibitor	Pf growth 48h	Pf growth 96h	CHX counter	MARV entry inh
CC1=NN(C(=O)Cc2ccc([N+](=O)[O-])cc2)C(O)(c2cccnc2)C1 (stereo unspecified)	-6%	-7	2%	3%	-2	-2%
C/C(CC(=O)Nc1cc(C)cc(C)c1)=N\NC(=O)c1ccccn1	-3%	43*	46%	29%	37*	?
CCN(CC(=O)NCc1ccc(F)cc1)C(=O)c1oc2ccccc2c1C	?	11	?	17%	12	8.9µM*
COc1ccc(CN2C(=O)C(CC(C)C)Nc3ncnc(N4CCN(c5ccccc5)CC4)c32)cc1 (stereo unspecified)	·	·	2.6µM*	12µM*	·	·
Cc1ccc(C)c(C(=O)Nc2ccncc2)c1	18%	·	?	2.1µM*	0	-6%
COc1cc(/C=C2\SC(=Nc3ccccc3OC)NC2=O)ccc1O	?	-2	-16%	22%	16*	?
CCCCn1c(=O)[nH]c(=O)c2c1nc(-c1ccccc1F)n2Cc1ccccc1OC	11µM*	-8	?	?	-1	?
N/C(=N\OC(=O)COc1ccc2ccccc2c1Br)c1ccccn1	·	119*	160%	-18%[1.15 µM]	56*	·
COc1cc(NCc2ccccc2O)c2ncccc2c1	?	28	?	?	20*	?
Cc1ccc(N=c2c([N+](=O)[O-])nn(-c3ccccc3)n2O)c(C)c1	-15%	98*	?	·	32*	13%
CC12CCC(O)CC1CCC1C2CCC2(C)C(C3=CC(=O)OC3)CCC12O (stereo unspecified)	0.45µM*	·	·	·	·	0.28µM*
CCN(CC)c1ccc(NC(=O)C2CCN(c3nnc(-n4cccc4)s3)CC2)c(C)c1	-14%[46.1 µM]	·	·	·	·	·
CC1CCN(S(=O)(=O)c2ccc3c4c2CC(=O)N4CC(C)S3)CC1 (stereo unspecified)	·	-5	8.3µM*	12%	-1	·
Cc1ccc2nc(-c3ccc(Cl)c(NC(=O)COc4ccc(C(C)C)cc4)c3)oc2c1	22%[46.1 µM]	·	·	·	·	?
CCOCCCNC(=O)c1ccc(OC)cc1	?	32	58%	·	21*	19%[46.1 µM]
CN(C)c1ccc(/C=N/NC(=O)CSc2ccccn2)cc1	?	56*	31%	-1%	40*	30%[46.1 µM]
Cc1ccc(S(=O)(=O)[N-]c2nc3ccccc3nc2-n2cc[n+](Cc3ccccc3)c2)cc1	-19%	-2	4.1µM*	1.5µM*	2	-25%
Cc1ccc2[nH]cc(CCNC(=O)c3ccc4c(c3)OCO4)c2c1	·	2	39%	-16%	2	·
COc1ccc(NC(=O)c2ccco2)cc1NC(=O)c1cccc(OC(C)C)c1	10µM*	13	?	-6%	-1	?
O=C(CSCc1ccc(F)cc1)NCc1ccco1	?	42	-8%	·	21*	-1%
Cc1nnc(NC(=O)CSc2ccccc2N)s1	·	38	27%	?	26*	·
COc1ccc(CCNC(=O)CCn2cccc2)cc1OC	-10%	-5	7%	32%	-3	2%
